Test results: PubChem BioAssay AID1159580 (chemical genetic matrix, 2015)
The whole screen tested about 5,500 compounds, of which about 2,000 (36%) were called active. Another 18% or so got no clear call; they are omitted. Cut-off read from the data, not from the text of the source: active = normalized growth mostly below about 0.91 (no sharp cut-off); inconclusive = no clear call, values can overlap the other calls; inactive = mostly above about 0.92. Some of the results follow.

Experiment: chemical genetic growth profiling, strain panel (AID 1159580);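 note: tested at 20 µM; growth read once vehicle control cultures reached saturation at 30 °C; 1 = growth at the plate median or of vehicle wells; lower values mean less growth of the strain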
Conditions: growth OD
[1] = S. cerevisiae deletion strains, locus YAL040C, strain CLN3, stronger effect = lower value
[2] = S. cerevisiae deletion strains, locus YCL061C, strain MRC1 (second series), stronger effect = lower value
[3] = S. cerevisiae deletion strains, locus YDR150W, strain NUM1, stronger effect = lower value
[4] = S. cerevisiae deletion strains, locus YDR363W, strain ESC2, stronger effect = lower value
[5] = S. cerevisiae deletion strains, locus YER002W, strain NOP16, stronger effect = lower value
[6] = S. cerevisiae deletion strains, locus YJR075W, strain HOC1, stronger effect = lower value
[7] = S. cerevisiae deletion strains, locus YMR263W, strain SAP30, stronger effect = lower value
[8] = S. cerevisiae deletion strains, locus YNL128W, strain TEP1, stronger effect = lower value
[9] = S. cerevisiae deletion strains, locus YNL153C, strain GIM3, stronger effect = lower value
[10] = S. cerevisiae deletion strains, locus YNL175C, strain NOP13, stronger effect = lower value
[11] = S. cerevisiae deletion strains, locus YNL197C, strain WHI3, stronger effect = lower value
[12] = S. cerevisiae deletion strains, locus YNL224C, strain SQS1, stronger effect = lower value
[13] = S. cerevisiae deletion strains, locus YNL322C, strain KRE1, stronger effect = lower value
[14] = S. cerevisiae deletion strains, locus YOR083W, strain WHI5 (second series), stronger effect = lower value
[15] = S. cerevisiae deletion strains, locus YPL055C, strain LGE1, stronger effect = lower value
[16] = S. cerevisiae deletion strains, locus YPL241C, strain CIN2, stronger effect = lower value

Measured: normalized growth

O=C(O)CCCCCC[C@H]1C(=O)NC(=O)N1CC[C@@H](O)C1CCCCC1
inactive: [1] 0.969 | [2] 0.985 | [3] 0.996 | [4] 0.985 | [5] 0.936 | S. cerevisiae deletion strains, locus YGR229C, strain SMI1, stronger effect = lower value 0.999 | [6] 0.996 | [7] 0.993 | S. cerevisiae deletion strains, locus YMR307W, strain GAS1, stronger effect = lower value 1 | [8] 0.942 | [9] 0.971 | [10] 0.987 | [11] 0.962 | [12] 0.982 | [13] 0.99 | [14] 0.985

COc1ccccc1C1OC(=O)CC1C(=O)O (stereo not drawn)
inactive: S. cerevisiae deletion strains, locus YBR229C, strain ROT2, stronger effect = lower value 1.02 | S. cerevisiae deletion strains, locus YCL061C, strain MRC1, stronger effect = lower value 0.989 | S. cerevisiae deletion strains, locus YDL101C, strain DUN1, stronger effect = lower value 1 | S. cerevisiae deletion strains, locus YDL134C, strain PPH21, stronger effect = lower value 1.03 | [3] 0.947 | S. cerevisiae deletion strains, locus YEL061C, strain CIN8, stronger effect = lower value 1 | S. cerevisiae deletion strains, locus YGR078C, strain PAC10, stronger effect = lower value 0.987 | S. cerevisiae deletion strains, locus YHR030C, strain SLT2, stronger effect = lower value 0.963 | S. cerevisiae deletion strains, locus YHR087W, strain rtc3, stronger effect = lower value 1.03 | S. cerevisiae deletion strains, locus YJL187C, strain SWE1, stronger effect = lower value 1.01 | S. cerevisiae deletion strains, locus YJR043C, strain POL32, stronger effect = lower value 0.98 | [6] 0.986 | S. cerevisiae deletion strains, locus YLR039C, strain RIC1, stronger effect = lower value 1.02 | S. cerevisiae deletion strains, locus YLR058C, strain SHM2 (second series), stronger effect = lower value 1.01 | S. cerevisiae deletion strains, locus YLR085C, strain ARP6, stronger effect = lower value 1.02 | S. cerevisiae deletion strains, locus YLR262C, strain YPT6, stronger effect = lower value 1.02 | S. cerevisiae deletion strains, locus YML094W, strain GIM5, stronger effect = lower value 1.02 | S. cerevisiae deletion strains, locus YMR219W, strain ESC1, stronger effect = lower value 1.01 | [7] 0.968 | [8] 1.02 | [9] 1 | S. cerevisiae deletion strains, locus YNL298W, strain CLA4 (second series), stronger effect = lower value 0.998 | [13] 0.999 | S. cerevisiae deletion strains, locus YNR030W, strain Alg12, stronger effect = lower value 1.01 | S. cerevisiae deletion strains, locus YOL006C, strain TOP1, stronger effect = lower value 1.07 | [15] 0.955 | [16] 0.989 | S. cerevisiae deletion strains, locus YPR135W, strain CTF4, stronger effect = lower value 1.02 | S. cerevisiae strains, strain wild type, stronger effect = lower value 1.02

N=C(N)c1ccc(OCCCCCOc2ccc(C(=N)N)cc2)cc1 (tested in a mixture with another compound)
inactive: S. cerevisiae deletion strains, locus YAL013W, strain DEP1, stronger effect = lower value 0.943 | [1] 0.944 | [2] 0.981 | [3] 0.963 | [4] 0.961 | [5] 0.95 | [7] 0.983 | [10] 0.962 | [11] 0.943 | [12] 0.946 | [14] 0.944 | [15] 0.912 | [16] 0.95
